HP1b chromo inh: inhibitors of HP1-beta chromodomain binding to methylated histone tails | P83916 | AlphaScreen HP1-beta / biotin-H3K9me3 peptide binding | Potency, µM (series often up to 114 µM), usual class: inhibitors | 0.56% of 390,000 active | AID 540317; note: nearly all actives have a fitted effect of over 70% in size
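Compound inhibition of the preformed complex between 50 nM HP1-beta and 50 nM biotinylated H3K9me3 peptide was read by AlphaScreen. Buffer was PBS pH 7.4 with 0.01% Tween-20. Incubations ran 30 min at room temperature, with 10 ug/mL donor/acceptor beads.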
ALOX12 inh: inhibitors of human 12S-lipoxygenase ALOX12; P18054; purified 12hLO, xylenol orange hydroperoxide absorbance; Potency, µM (titrated, usually from 108 µM), hits mostly inhibitors; 1.1% of 580,000 active; AID 1671190
Target sequence (P18054 whole entry, looked up): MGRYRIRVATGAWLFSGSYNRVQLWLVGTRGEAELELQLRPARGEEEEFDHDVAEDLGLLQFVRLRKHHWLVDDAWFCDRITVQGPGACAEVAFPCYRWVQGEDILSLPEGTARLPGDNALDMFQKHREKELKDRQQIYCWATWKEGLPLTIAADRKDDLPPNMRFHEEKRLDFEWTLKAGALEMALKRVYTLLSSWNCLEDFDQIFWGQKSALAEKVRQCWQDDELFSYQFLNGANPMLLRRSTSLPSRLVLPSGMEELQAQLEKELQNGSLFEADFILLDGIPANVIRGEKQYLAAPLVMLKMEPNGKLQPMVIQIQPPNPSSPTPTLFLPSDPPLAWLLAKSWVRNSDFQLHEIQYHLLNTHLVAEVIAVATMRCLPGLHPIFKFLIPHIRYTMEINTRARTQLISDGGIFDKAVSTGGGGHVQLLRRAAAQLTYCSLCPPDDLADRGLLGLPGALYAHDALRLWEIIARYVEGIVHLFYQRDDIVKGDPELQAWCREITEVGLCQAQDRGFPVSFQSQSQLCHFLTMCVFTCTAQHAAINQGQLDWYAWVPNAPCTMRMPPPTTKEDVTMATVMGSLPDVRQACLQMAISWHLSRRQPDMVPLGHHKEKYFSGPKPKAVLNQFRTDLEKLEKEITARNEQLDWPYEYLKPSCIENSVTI
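Purified human 12hLO (150 nM final) in 25 mM Hepes, 0.01% Triton X-100, pH 7.0 was preincubated 15 min at room temperature with compound. Then 40 uM arachidonic acid was added, 30 min. Hydroperoxide was read by Fe-XO absorbance ratio 573/405 nm.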
JMJD2A Tudor inh: inhibitors of human JMJD2A Tudor domain | O75164 | AlphaScreen JMJD2A-Tudor / H3K4me3 peptide binding | Potency, µM (top dose mostly 114 µM), hits mostly inhibitors | 4.4% of 390,000 active; note: nearly all actives have a fitted effect of over 50% in size
Sfp inh: blocks B. subtilis Sfp PPTase activity; Q9F4F7; Biochemical Sfp PPTase activity, qHTS; Potency, µM, hits mostly inhibitors; 3.5% of 310,000 active;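 note: the enzyme is Sfp with the accession as filed and its product quenches rhodamine fluorescence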
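Step 1, compound plus 15 nM Sfp-PPTase, 15 min, room temperature. Step 2, add rhodamine-CoA (5 uM) and BHQ-2-YbbR (12.5 uM). Step 3, read 525/598 nm fluorescence at 0 and 30 min.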
G9a block: G9a (human) methyltransferase inhibition; Potency, µM (highest dose often 102 µM), usual class: inhibitors; Q96KQ7; G9a H3K9 monomethylation, AlphaScreen, 2 h; 8.8% of 350,000 active; note: nearly all actives have a fitted effect of over 75% in size
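Step 1: enzyme (final 20 nM) with compound, 15 min RT. Step 2: substrate peptide 500 nM and SAM 20 uM, 2 h RT. Step 3: anti-H3K9me1 antibody and AlphaScreen beads, 10 min, then plate read.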
BAZ2B inh: blocks human BAZ2B; Q9UIF8; AlphaScreen BAZ2B-H3K14Ac peptide displacement; Potency, µM (top dose mostly 114 µM), actives largely listed as inhibitors; 4.4% of 360,000 active; AID 504333; note: nearly all actives have a fitted effect of over 60% in size
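AlphaScreen luminescence quantifies BAZ2B engagement of H3K14Ac peptide; the protein and biotinylated peptide are both at 50 nM final, buffer PBS pH 7.4 with 0.01% Tween-20, all steps at room temperature.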
Numbers stand for hits; [ ] = dose if it differs, or a comment. Compounds with a hit are over-represented: about 8.7% of the library has one in this group of screens. Calls come from the whole dose curve; as a rule, active = well fitted curve in the direction sought with a large enough effect; inconclusive = small, poorly fitted or top-dose-only effect, or another doubt; inactive = no such curve, though single readings can be large; an effect the other way counts as inactive or inconclusive.

What do the screens show for `COc1ccc(-n2c(Cc3cccn3C)nnc2SCC(N)=O)cc1`?
HP1b chromo inh: inactive; ALOX12 inh: inactive; JMJD2A Tudor inh: inactive; Sfp inh: inconclusive; G9a block: 50µM; BAZ2B inh: inactive

Results for CN1CCCC1c1nc(C2CN(S(=O)(=O)Cc3ccccc3F)C2)no1 (configuration not stated) ?
ALOX12 inh: inactive

How did CCOC(=O)c1c(N)sc(=S)c2c1CCC2 do in these assays?
HP1b chromo inh: inconclusive; ALOX12 inh: inconclusive; JMJD2A Tudor inh: inconclusive; Sfp inh: 31.6µM; G9a block: inconclusive; BAZ2B inh: 44.7µM

Results for Cn1nnc(C(O)CN2CCOCC2)n1 (configuration not stated) ?
HP1b chromo inh: inactive; ALOX12 inh: inactive; JMJD2A Tudor inh: inactive; Sfp inh: inactive; G9a block: 79.4µM; BAZ2B inh: inactive

What do the screens show for `Cc1ccc2c(COC(=O)COc3ccccc3)cc(=O)oc2c1C`?
ALOX12 inh: inactive

How did COc1ccc(/C=C2\C(=O)NC(=S)N2C(=O)c2ccc(F)cc2)cc1 do in these assays?
HP1b chromo inh: inactive; ALOX12 inh: inconclusive; JMJD2A Tudor inh: inconclusive; Sfp inh: inconclusive; G9a block: inconclusive; BAZ2B inh: 56µM

Results for COc1ccc(CCC(=O)N2CCC3(CC2)NC(=O)N(c2cccc(F)c2)N3)cc1 ?
ALOX12 inh: 5.01µM

How did O=C1NC(Cc2ccccc2)C(=O)N1Cc1cc([N+](=O)[O-])cc2c1OCOC2 (configuration not stated) do in these assays?
HP1b chromo inh: inactive; ALOX12 inh: inactive; JMJD2A Tudor inh: inactive; Sfp inh: inactive; G9a block: inactive; BAZ2B inh: 79µM

How did CN=C(NC)c1ccc([N+](=O)[O-])cc1 do in these assays?
ALOX12 inh: inactive

What do the screens show for `COc1cccc(C2/C(=C(/O)c3cnn(-c4ccccc4)c3C)C(=O)C(=O)N2CCN(C)C)c1OC` (configuration not stated)?
HP1b chromo inh: inactive; ALOX12 inh: inactive; JMJD2A Tudor inh: inactive; Sfp inh: inactive; G9a block: 14.1µM; BAZ2B inh: inconclusive

How did COc1ccc(-c2csc(NC(=O)CN3C(=O)C4CCCCC4C3=O)n2)cc1OC (configuration not stated) do in these assays?
HP1b chromo inh: inactive; ALOX12 inh: inconclusive; JMJD2A Tudor inh: inactive; Sfp inh: inactive; G9a block: inactive; BAZ2B inh: inconclusive

What do the screens show for `Cc1ccc([N+](=O)[O-])cc1S(=O)(=O)N1CCC(C)CC1`?
HP1b chromo inh: inconclusive; ALOX12 inh: inactive; JMJD2A Tudor inh: inactive[11.4 µM]; Sfp inh: inactive; G9a block: 56µM; BAZ2B inh: inactive

Results for N#C/C(=C\c1cccc(Cl)c1)C(=O)c1ccccc1 ?
HP1b chromo inh: inactive; ALOX12 inh: inconclusive; JMJD2A Tudor inh: inactive; Sfp inh: inconclusive; G9a block: 39.8µM; BAZ2B inh: inactive

How did C/C(=N\NC(=S)NC1CCCCC1)c1ccccc1 do in these assays?
HP1b chromo inh: inactive; ALOX12 inh: 25.1µM; JMJD2A Tudor inh: inactive; Sfp inh: inactive; G9a block: inactive; BAZ2B inh: inconclusive

Results for COc1cc(C2C(C#N)=C(N)Oc3c2c(-c2ccccc2)nn3-c2ccccc2)cc(OC)c1OC (configuration not stated) ?
HP1b chromo inh: inactive; ALOX12 inh: inactive; JMJD2A Tudor inh: inconclusive; Sfp inh: inactive; G9a block: inconclusive; BAZ2B inh: 45µM

What do the screens show for `Cc1ncsc1C(=O)N1CCC2(CC1)OC(=O)N(Cc1cccnc1)C2(C)c1ccccc1` (configuration not stated)?
ALOX12 inh: inactive

Results for Cc1ccc(C(=O)NC(C)c2nc(-c3ccccn3)no2)cc1N1CCNC1=O (configuration not stated) ?
ALOX12 inh: inactive

How did Cc1ccc(C(=O)CNc2cccc([N+](=O)[O-])c2)cc1 do in these assays?
HP1b chromo inh: inactive; ALOX12 inh: inconclusive; JMJD2A Tudor inh: inactive; Sfp inh: inactive; G9a block: inconclusive; BAZ2B inh: inactive

How did CC(=O)CC(=O)Nc1ccccc1C#N do in these assays?
ALOX12 inh: inactive

Results for Cc1ccc(S(=O)(=O)Nc2cc3c(cc2NCc2ccccc2)n(C)c(=O)n3C)c(C)c1 ?
HP1b chromo inh: inactive; ALOX12 inh: inactive; JMJD2A Tudor inh: inconclusive; G9a block: 11µM; BAZ2B inh: 50µM

What do the screens show for `CCn1c(C(C)NS(=O)(=O)c2ccc(Cl)cc2)n[nH]c1=S` (configuration not stated)?
HP1b chromo inh: inactive; ALOX12 inh: inconclusive; JMJD2A Tudor inh: 20µM; Sfp inh: inactive; BAZ2B inh: inactive

What do the screens show for `CNCc1cccn1C`?
ALOX12 inh: 0.52µM

How did Cc1ccc(C(=O)COC(=O)CCCC(=O)Nc2cc(C(F)(F)F)ccc2Cl)cc1[N+](=O)[O-] do in these assays?
ALOX12 inh: inactive

Results for CC1CCc2c(sc(N)c2C#N)C1 (configuration not stated) ?
ALOX12 inh: inactive

Results for COC1CCN(Cc2ccc(C)cc2)CC1 ?
ALOX12 inh: inactive

Results for CC(C)(CS)C(=O)N1CCC[C@H]1C(=O)O ?
Sfp inh: 22µM; G9a block: 4.5µM

How did Cc1cccc(Nc2nc(-c3c(C)nc4ccccn34)cs2)c1 do in these assays?
HP1b chromo inh: inactive; ALOX12 inh: inactive; JMJD2A Tudor inh: inactive; Sfp inh: 50µM; G9a block: inconclusive; BAZ2B inh: inactive

How did S=c1nc[nH]c2c1ncn2-c1ccc(Cl)cc1 do in these assays?
HP1b chromo inh: inconclusive; ALOX12 inh: inconclusive; JMJD2A Tudor inh: 50µM

What do the screens show for `CN(CC(O)COCC(Cl)CCl)S(=O)(=O)O` (configuration not stated)?
ALOX12 inh: inactive

Results for C[C@H](NC(N)=O)C(=O)Nc1ccc(N2CCOCC2)c(S(=O)(=O)Nc2ccc(Cl)cc2)c1 ?
HP1b chromo inh: inconclusive; ALOX12 inh: inconclusive; JMJD2A Tudor inh: inconclusive; G9a block: 1µM; BAZ2B inh: inconclusive

Screens deposited in PubChem BioAssay by National Center for Advancing Translational Sciences (NCATS).
